{"source": "paper PMC4336329", "about": "(PLoS ONE, 2015)", "note": "The campaign covered roughly 310,000 compounds. About 14,000 (4.5%) showed an effect of 50% or more. The effect is printed as a negative number. Only a selection was taken, and strong results are over-represented in it overall.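 Also: peak tail current of the secondary pulse compared with the same well before compound.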"}
{"molecular_target": "human ether-à-go-go-related gene (hERG) potassium channel (human, UniProt Q12809)", "sequence (Q12809 whole entry, looked up)": "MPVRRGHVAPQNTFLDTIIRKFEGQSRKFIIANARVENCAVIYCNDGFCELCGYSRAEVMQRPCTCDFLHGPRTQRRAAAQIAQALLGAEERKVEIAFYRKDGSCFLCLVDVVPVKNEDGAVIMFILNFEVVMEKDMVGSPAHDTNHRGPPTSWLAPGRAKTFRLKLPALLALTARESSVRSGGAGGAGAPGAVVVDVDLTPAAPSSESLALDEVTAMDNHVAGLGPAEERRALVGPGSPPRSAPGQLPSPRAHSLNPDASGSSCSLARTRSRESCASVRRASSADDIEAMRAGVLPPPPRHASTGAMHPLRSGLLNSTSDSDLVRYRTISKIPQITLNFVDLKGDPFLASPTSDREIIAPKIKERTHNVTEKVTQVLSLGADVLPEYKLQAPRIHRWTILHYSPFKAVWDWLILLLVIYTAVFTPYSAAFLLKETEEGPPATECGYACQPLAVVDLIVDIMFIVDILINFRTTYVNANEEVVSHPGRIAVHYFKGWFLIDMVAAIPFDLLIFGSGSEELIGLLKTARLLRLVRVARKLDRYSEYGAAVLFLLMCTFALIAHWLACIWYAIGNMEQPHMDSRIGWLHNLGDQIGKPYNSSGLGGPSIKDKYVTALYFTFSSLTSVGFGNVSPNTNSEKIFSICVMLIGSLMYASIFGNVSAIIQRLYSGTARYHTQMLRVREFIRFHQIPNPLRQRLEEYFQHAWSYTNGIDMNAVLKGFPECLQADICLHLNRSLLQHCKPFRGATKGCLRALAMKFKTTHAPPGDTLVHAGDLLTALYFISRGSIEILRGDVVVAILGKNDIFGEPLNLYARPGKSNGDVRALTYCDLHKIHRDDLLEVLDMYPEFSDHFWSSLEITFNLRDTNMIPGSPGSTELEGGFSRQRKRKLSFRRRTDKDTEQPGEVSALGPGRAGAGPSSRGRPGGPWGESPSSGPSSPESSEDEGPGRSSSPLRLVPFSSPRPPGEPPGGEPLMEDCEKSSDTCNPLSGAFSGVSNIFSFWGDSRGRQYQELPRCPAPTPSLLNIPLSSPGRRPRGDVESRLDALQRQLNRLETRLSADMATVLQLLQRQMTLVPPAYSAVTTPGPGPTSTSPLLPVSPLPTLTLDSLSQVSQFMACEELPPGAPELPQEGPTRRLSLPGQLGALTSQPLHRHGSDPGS", "test": "primary screen, population patch clamp on CHO cells stably expressing hERG; higher = less effect of the substance", "units": {"hERG current change (%, negative = inhibition) at 10uM": "%"}}
{"compound": "O=C(NCCCl)NNc1c(Cl)cc(Cl)cc1Cl", "hERG current change (%, negative = inhibition) at 10uM": 10.3}
{"compound": "CNc1c(NS(=O)(=O)c2ccc(F)c(Cl)c2)c(=O)oc2ccccc12", "hERG current change (%, negative = inhibition) at 10uM": 3.54}
{"compound": "O=C(NCC1CCCO1)c1cnn2c(C(F)F)cc(C3CC3)nc12", "note": "(stereo not shown)", "hERG current change (%, negative = inhibition) at 10uM": -2.7}
{"compound": "COc1ccc(C2CC(=O)C=C(NCc3ccc4c(c3)OCO4)C2)cc1", "note": "(stereo not shown)", "hERG current change (%, negative = inhibition) at 10uM": -73.1}
{"compound": "CCn1c(SCc2c(Cl)cccc2Cl)nnc1-c1nn(-c2ccccc2)ccc1=O", "hERG current change (%, negative = inhibition) at 10uM": -66.1}
{"compound": "Cc1cc(C(F)(F)F)n2ncc(-c3cccc(Br)c3)c2n1", "hERG current change (%, negative = inhibition) at 10uM": 22.6}
{"compound": "C/C(CCN1CCc2nc(-c3ccccc3)c(-c3ccccc3)cc2C1)=N\\O[C@@H](C)c1cc(-c2c(C)cc(C)cc2C)no1", "hERG current change (%, negative = inhibition) at 10uM": 4.08}
{"compound": "Cc1ccc(-n2cc(CNCCn3nc(C)cc3C)c(-c3ccc(F)cc3)n2)cc1", "hERG current change (%, negative = inhibition) at 10uM": -50.8}
{"compound": "Cc1ccc(S(=O)(=O)N2CCC(C(=O)NN3CCCCC3)CC2)cc1", "hERG current change (%, negative = inhibition) at 10uM": 4.16}
{"compound": "O=C(Cn1cnc([N+](=O)[O-])c1)Nc1ccccc1C(F)(F)F", "hERG current change (%, negative = inhibition) at 10uM": -14.3}
{"compound": "COCCn1nnnc1C(c1ccc(OC)c(OC)c1)N1CCN(c2nc3ccccc3s2)CC1", "note": "(stereo not shown)", "hERG current change (%, negative = inhibition) at 10uM": -56.3}
{"compound": "O=C(c1ccc(Cl)cc1)C1CCCN(C2CCSCC2)C1", "note": "(stereo not shown)", "hERG current change (%, negative = inhibition) at 10uM": -78.9}
{"compound": "CCOc1ccc(OCc2cccc(C(=O)N3CCCCCC3)c2)cc1", "hERG current change (%, negative = inhibition) at 10uM": -69.3}
{"compound": "O=C(C1CCCCC1)N1CCN(c2ccnc3cc(Cl)ccc23)CC1", "hERG current change (%, negative = inhibition) at 10uM": -66.1}
{"compound": "COC(=O)c1ccccc1NC(=O)NCc1ccccc1", "hERG current change (%, negative = inhibition) at 10uM": -3.24}
{"compound": "CCC(=O)OCc1cc2cccc(C)c2[nH]c1=O", "hERG current change (%, negative = inhibition) at 10uM": -1.03}
{"compound": "Fc1cccc(F)c1CN1CCN(c2ncccn2)CC1", "hERG current change (%, negative = inhibition) at 10uM": 15.5}
{"compound": "CSCCC(NC(=O)COc1ccccc1)C(=O)Nc1ccc(C)cc1", "note": "(stereo not shown)", "hERG current change (%, negative = inhibition) at 10uM": -3.07}
{"compound": "Cc1cc(C(=O)Nc2ccc(C)c(S(=O)(=O)N3CCOCC3)c2)c(C)o1", "hERG current change (%, negative = inhibition) at 10uM": -6.59}
{"compound": "CC(C)[C@H](NC(=O)C1CC(=O)N(c2ccc(F)cc2)C1)C(=O)N1CCCCC1", "note": "(stereo partly shown)", "hERG current change (%, negative = inhibition) at 10uM": 7.29}
{"compound": "CCOC(=O)c1[nH]c(C)c(C(=O)N2CCN(c3ccccc3)CC2)c1C", "hERG current change (%, negative = inhibition) at 10uM": -13.2}
{"compound": "Cn1nnc2ccccc2c1=O", "hERG current change (%, negative = inhibition) at 10uM": 12.5}
{"compound": "CCCCC(=O)N1CCN(c2nc3ccc(Br)cc3s2)CC1", "hERG current change (%, negative = inhibition) at 10uM": -69.4}
{"compound": "O=C(O)CC(CC(=O)Nc1ccccc1C(=O)O)c1ccccc1", "note": "(stereo not shown)", "hERG current change (%, negative = inhibition) at 10uM": 3.3}
{"compound": "CCCCN(C(=O)CN1C(=O)C2CC=CCC2C1=O)c1c(N)n(CCC)c(=O)[nH]c1=O", "note": "(stereo not shown)", "hERG current change (%, negative = inhibition) at 10uM": 4.14}
{"compound": "O=C(O)C(=O)O.c1ccc(CNC23CC4CC(CC(C4)C2)C3)nc1", "hERG current change (%, negative = inhibition) at 10uM": 15.3}
{"compound": "O=C(NCc1ccc2c(c1)CCO2)Nc1cccc(C(F)(F)F)c1", "hERG current change (%, negative = inhibition) at 10uM": 12.6}
{"compound": "Br.O=C(CN1C2=NCCCN2c2ccccc21)c1ccc([N+](=O)[O-])cc1", "hERG current change (%, negative = inhibition) at 10uM": -75.1}
{"compound": "CC1CC(=S)Nc2ccccc2S1", "note": "(stereo not shown)", "hERG current change (%, negative = inhibition) at 10uM": 11.1}
{"compound": "Cc1cc(C)cc(NC(=S)NC2CC3CCCC(C2)N3CC(C)C)c1", "note": "(stereo not shown)", "hERG current change (%, negative = inhibition) at 10uM": -7.32}
{"compound": "CC(C)COc1ccc(CNC(=S)Nc2ccccc2)cc1Cl", "hERG current change (%, negative = inhibition) at 10uM": 8.6}
{"compound": "CC(=O)c1cccc(N(CC(=O)Nc2ccc(S(=O)(=O)N3CCOCC3)cc2)S(C)(=O)=O)c1", "hERG current change (%, negative = inhibition) at 10uM": 8.48}
{"compound": "CC1(C)Cc2cccc(OCC(=O)NCc3ccccc3F)c2O1", "hERG current change (%, negative = inhibition) at 10uM": -5.79}
{"compound": "O=C1CCC(C(=O)N2CCN(c3ccccc3Cl)CC2)CN1CC1CCCCC1", "note": "(stereo not shown)", "hERG current change (%, negative = inhibition) at 10uM": -72.2}
{"compound": "O=C(NCCc1ccc(Cl)cc1)c1nnc(Cc2ccc(Cl)cc2)o1", "hERG current change (%, negative = inhibition) at 10uM": 10.1}
{"compound": "CC1CCCN(C(=O)C2CCN(CCCc3ccccc3)CC2)C1.O=C(O)C(=O)O", "note": "(stereo not shown)", "hERG current change (%, negative = inhibition) at 10uM": -47.5}
{"compound": "COc1ccc(Cn2c(-c3ccco3)nc3c(c(=O)c4ccccc4n3C)c2=O)cc1", "hERG current change (%, negative = inhibition) at 10uM": -35.3}
{"compound": "Nc1cc(N2CCCCC2)c(Cl)cc1[N+](=O)[O-]", "hERG current change (%, negative = inhibition) at 10uM": -10.8}
{"compound": "Cc1ccc2nc(C)c3c(c2c1)SCC3", "hERG current change (%, negative = inhibition) at 10uM": -27.4}
{"compound": "O=C(CCS(=O)(=O)c1cccc2nonc12)Nc1cccc2c1CCCC2", "hERG current change (%, negative = inhibition) at 10uM": 4.5}
{"compound": "Cc1ccc(S(=O)(=O)N2CCCC2C(=O)Nc2cc(C)on2)cc1", "note": "(stereo not shown)", "hERG current change (%, negative = inhibition) at 10uM": -1.05}
{"compound": "Cl.c1ccc(COc2cccc(CNCc3ccccn3)c2)cc1", "hERG current change (%, negative = inhibition) at 10uM": -45.2}
{"compound": "COCCn1c(SCC(=O)N2CCC(C)CC2)nc2c([nH]c3ccccc32)c1=O", "hERG current change (%, negative = inhibition) at 10uM": -19.8}
{"compound": "Cl.Cn1c(=N)n(CC(O)c2ccccc2)c2ccccc21", "note": "(stereo not shown)", "hERG current change (%, negative = inhibition) at 10uM": -26.3}
{"compound": "COc1ccc(OCC(=O)N(Cc2ccc(C)o2)C2CCS(=O)(=O)C2)cc1", "note": "(stereo not shown)", "hERG current change (%, negative = inhibition) at 10uM": -19.5}
{"compound": "COc1ccccc1NC(=O)COc1ccccc1", "hERG current change (%, negative = inhibition) at 10uM": 10.9}
{"compound": "O=C(NCCC1CCCCN1S(=O)(=O)c1ccccc1)C(=O)Nc1ccccc1", "note": "(stereo not shown)", "hERG current change (%, negative = inhibition) at 10uM": -12.3}
{"compound": "Cc1cc(=O)n2nc(N3CCC(C(=O)NCCc4ccccc4)CC3)sc2n1", "hERG current change (%, negative = inhibition) at 10uM": -10.1}
{"compound": "Clc1nc(CN2CCOCC2)nc2sc3c(c12)CCC3", "hERG current change (%, negative = inhibition) at 10uM": 14.5}
{"compound": "CC(C)N(CCn1c(SCC(=O)Nc2cccnc2Cl)nc2ccccc2c1=O)C(C)C", "hERG current change (%, negative = inhibition) at 10uM": -69.7}
{"compound": "CCN(Cc1ccccc1)C(=O)C1CCN(C(=O)Nc2ccccc2)CC1", "hERG current change (%, negative = inhibition) at 10uM": 14.8}
{"compound": "CC(NS(=O)(=O)c1ccc(F)cc1)C(=O)Nc1ccc2c(c1)OCCO2", "note": "(stereo not shown)", "hERG current change (%, negative = inhibition) at 10uM": 13.2}
